# A selection: hits, their analogues and other compounds. The true share with any hit is near 1.2%.
# S1P2 agonist: agonists of human S1P2 receptor; S1P2-expressing cell line, agonist reporter read-out; O95136; activation, % at 4.5 µM; AID 729; 0.46% of 97,000 active; in the data active = activation above about 16%;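 also: 0% = vehicle low control and 100% = maximal reference agonist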
# S1P2 blocker: S1P2 (human) receptor antagonism; O95136; cell-based S1P2 antagonist assay, inhibition at 5 uM; inhibition, % at 5 µM; 0.21% of 97,000 active; AID 736; in the data active = inhibition above about 45%;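 also: CRE beta-lactamase reporter cells expressing human S1P2 stimulated with S1P; 0% = agonist at EC80 alone and 100% = agonist plus reference antagonist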
# GALR2 agonist: activates the human galanin receptor 2; GALR2-expressing cells, agonist activation read-out; activation, % (no concentration beside the values); 0.48% of 140,000 active; AID 803; O43603; in the data active = activation above about 5%, passing the limit was not always enough;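 also: 0% = vehicle buffer wells and 100% = reference agonist at full effect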
# Target sequence (O43603 whole entry, looked up): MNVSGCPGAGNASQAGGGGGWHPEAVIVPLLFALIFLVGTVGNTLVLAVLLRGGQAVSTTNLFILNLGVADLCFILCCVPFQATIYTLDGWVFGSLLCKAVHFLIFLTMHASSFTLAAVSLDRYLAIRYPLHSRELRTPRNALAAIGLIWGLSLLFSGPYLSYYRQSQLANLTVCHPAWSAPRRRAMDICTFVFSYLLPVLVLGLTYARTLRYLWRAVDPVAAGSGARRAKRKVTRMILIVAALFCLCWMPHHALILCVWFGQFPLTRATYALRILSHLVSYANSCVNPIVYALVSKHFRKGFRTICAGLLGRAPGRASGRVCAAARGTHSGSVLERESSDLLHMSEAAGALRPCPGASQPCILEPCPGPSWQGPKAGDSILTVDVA
# GALR2 blocker: GALR2 (human) receptor antagonism; 0.39% of 140,000 active; inhibition, % at 4 µM; GALR2-expressing cells, antagonist mode;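 also: cells stimulated with galanin 1-16 at roughly its EC80; 0% = agonist challenge control and 100% = basal control without agonist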
# GALR2 ant conf: confirmation of human galanin receptor 2 (GALR2) antagonists; inhibition, % at 4 µM; shares compounds with GALR2 blocker; 60% of 480 active; GALR2-expressing cells, antagonist mode, inhibition;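 also: cells stimulated with galanin at about its EC80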
# BLA inh counter: beta-lactamase inhibition, GALR2 counterscreen; shares compounds with GALR2 blocker; CHO NFAT-BLA reporter, beta-lactamase FRET, thapsigargin-stimulated; inhibition, % at 4.2 µM; 36% of 480 active; AID 867;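 active = inhibition above the mean inhibition across tested compounds plus 3 SD, cut at about 27% in these data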;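 also: 0% = 500 nM thapsigargin stimulated wells and 100% = unstimulated BSA only wells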
# Numbers without * were called inactive; / = not tested or not shown. Rule as the data show it, unless noted: active = inhibition above about 27%; inactive = the rest.
SMILES,S1P2 agonist,S1P2 blocker,GALR2 agonist,GALR2 blocker,GALR2 ant conf,BLA inh counter
CCC(=O)Nc1nc2ccc(NC(C)=O)cc2s1,-10,5,-2,-19,/,/
CCc1ccc2c(c1)/C(=C/C(=O)c1cccs1)C(=O)N2,-4,13,2,28*,35*,22
COC(=O)Nc1ccc2c(c1)N(C(=O)CCN1CCN3CCCC3C1)c1ccccc1CC2 (configuration not stated),/,/,-2,28*,16,6
CC(=O)c1c(C)[nH]c(C(=O)COc2cc(C)ccc2C(C)C)c1C,-1,66*,-2,33*,50*,18
CCOC(=O)N1CCN(C(=O)c2ccc(NC(=O)c3ccc(C)cc3)cc2)CC1,-7,-2,1,28*,30*,19
CC1CC(NC(=O)C2(C)CC2(Cl)Cl)CC(C)(C)C1 (configuration not stated),-8,-6,-3,1,/,/
O=[N+]([O-])c1ccc(N/N=C/c2c[nH]c3ccccc23)cc1,-11,34,-4,36*,25,30*
O=C(CN1C(=O)NC2(CCCCC2)C1=O)Nc1ccccc1Cl,/,/,-1,10,/,/
COc1ccc(/C=N/Nc2c(Cl)cc(Cl)cc2Cl)cc1CN1CCOCC1,/,/,0,-3,/,/
CCCCCn1c(=NC(C)=O)c(C#N)cc2c(=O)n3ccccc3nc21,9,-36,2,2,/,/
O=S(=O)(Nc1cc(Sc2cccc3cccnc23)c(O)c2ccccc12)c1ccc(F)cc1,/,/,-2,34*,27,17
COC(=O)c1ccc(COC(=O)c2[nH]c(C)c(C(C)=O)c2C)o1,-2,29,0,27*,30*,2
Cc1cc(/C=N/n2cnnc2)c(C)n1-c1ccc(OCc2ccc(Cl)cc2)cc1,-7,77*,1,45*,40*,19
Cc1cc(NC(=O)c2ccccc2Cl)no1,0,15,-1,13,/,/
Cc1cc(N2C(=O)C=CC2=O)c([N+](=O)[O-])cc1C,/,/,-2,45*,46*,71*
CC(NC(=O)c1ccccc1)c1nc2ccccc2n1Cc1ccccc1F (configuration not stated),-2,5,-1,5,/,/
N#Cc1cc2c(nc1SCC(=O)N1CCCCC1)CCCCC2,-5,-21,-1,2,/,/
O=C1Nc2ccccc2/C1=C/C(=O)c1cccs1,-7,4,-3,27*,30*,11
CCn1c(SCc2nc3ccccc3c(=O)[nH]2)nc2ccccc2c1=O,15,-9,2,-8,/,/
CCc1nc(NCCC(C)C)c(C#N)c2c1CCCC2,-5,-18,-1,10,/,/
COc1cc(/C=C2\CC/C(=C\c3cc(OC)c(O)c(OC)c3)C2=O)cc(OC)c1O,/,/,-2,58*,41*,30*
O=c1cc(CSc2nnnn2-c2ccccc2)[nH]c2[nH]n(-c3ccccc3)c(=O)c12,-8,14,0,4,/,/
CCN(CC)S(=O)(=O)c1ccc(N2CCOCC2)c(NC(=O)CC23CC4CC(CC(Br)(C4)C2)C3)c1,/,/,1,-15,/,/
Cc1nc2ccccn2c1C(=O)NNS(=O)(=O)c1ccc(C(C)(C)C)cc1,/,/,-2,30*,20,10
O=C(O)Cc1sc(N/N=C\c2ccccc2)nc1-c1ccccc1,/,/,-1,29*,11,1
SMILES,S1P2 agonist,S1P2 blocker,GALR2 agonist,GALR2 blocker,GALR2 ant conf,BLA inh counter
Cc1c(C(=O)Nc2cccc(Cl)c2)c2ccccn2c1CCc1ccncc1,/,/,-2,33*,15,15
CCCCOC(=O)C(C#N)c1nc2ccccc2nc1N1CCOCC1 (configuration not stated),-3,-11,-2,4,/,/
Cc1ccc2cc(/C=N/Nc3nc4ccccc4[nH]3)c(Cl)nc2c1,/,/,-3,98*,23,14
O=C(N/N=C/c1cc2c3c(c1O)CCCN3CCC2)c1ccccc1O,/,/,-2,32*,35*,24
O=C1CC(N(CCc2ccccc2)C(=S)Nc2cc(Cl)ccc2Cl)C(=O)N1c1c(Cl)cccc1Cl (configuration not stated),-7,8,-1,7,/,/
COCCn1c(=NC(=O)c2nc3ccccc3s2)sc2cc(S(C)(=O)=O)ccc21,/,/,0,-1,/,/
O=C(C1CCCO1)N1CCN(C(=S)Nc2ccccc2Cl)CC1 (configuration not stated),/,/,-2,-4,/,/
O=C(Nc1ccccc1)c1ccccc1NC(=O)C1CCCCC1,-7,2,-3,2,/,/

# Source: PubChem
